KCNQ2 enhance: potentiators of rat KCNQ2 potassium channel | O88943 | CHO-K1 KCNQ2, FluxOR thallium flux fluorescence; active compounds read high | B-score at 10 µM | 0.54% of 310,000 active;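 active means fluorescence ratio B-score at least 3 SD of library B-scores, with initial fluorescence B-score within 3 of them, cut at about 5.3 in these data; same plate scores as AID 2156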;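 further: B-score of peak minus minimum over baseline fluorescence ratio after K+ and Tl+ stimulus; positive B-score means potentiation of KCNQ2 with more thallium influx and brighter signal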
KCNQ2 inh: blocks the rat KCNQ2 potassium channel. CHO-K1 KCNQ2, FluxOR thallium flux, 20 min; active compounds read low. 1.1% of 310,000 active. B-score at 10 µM;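 active means fluorescence ratio B-score at most minus 3 library SDs, with starting brightness B-score within 2 library SDs, cut at about -5.5 in these data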
* marks the source's active call; other numbers are inactive results; i = inactive; . = no result shown. Shown are actives, neighbours in structure and some others; about 1.6% of the full set was active somewhere.

SMILES | KCNQ2 enhance | KCNQ2 inh
O=C(CCc1nc2ccccc2[nH]1)Nc1ccc(F)cc1 | . | i
Cn1cc(CNC(=O)CC2C(=O)NCCN2CC(C)(C)C)cn1 (centres undefined) | . | i
Cc1onc(-c2ccccc2)c1C(=O)NCCc1c[nH]c2ccccc12 | -5.7 | -5.7*
COc1ccc(C2/C=C\CN(C(=O)Nc3ccccc3-c3ccccc3)CC(=O)N2Cc2ccc(F)cc2)cc1 (centres undefined) | -6.4 | -6.4*
Cc1cc2nc(CSc3ccccc3)cc(=O)n2[nH]1 | . | i
N=c1c(S(=O)(=O)c2ccc(Br)cc2)cc2c(=O)n3ccccc3nc2n1C1CCCCC1 | . | i
CCN1CCN(CCNC(=O)c2ccc3c(c2)N(Cc2ccc(F)cc2)C(=O)/C(=C/c2ccccc2)S3)CC1 | -6.48 | -6.48*
CC(=O)Nc1sc2c(c1C#N)CCC(C)C2 (centres undefined) | 1.82 | i
Cc1cc[n+]2n1CC(O)C2 (centres undefined) | . | i
S=c1[nH]nc([C@@H]2C[C@H]2c2ccccc2)n1-c1ccccc1Cl | . | i
COc1cccc(-n2c(SCC(=O)Nc3sc4c(c3C(N)=O)CCC4)nc3ccccc3c2=O)c1 | -6.09 | -6.09*
N#CCSCC(=O)Nc1ccc(Cl)cc1 | 0.01 | i
N/C(=N\NS(=O)(=O)c1ccccc1Cl)c1ccccn1 | 0.73 | i
Cc1onc(-c2ccccc2)c1C(=O)NC(=S)Nc1sc2c(c1C#N)CCC(C)C2 (centres undefined) | 10.3* | i
CC(CCc1ccccc1)NC(=O)C(Cc1ccccc1)NS(=O)(=O)c1cccs1 (centres undefined) | -5.74 | -5.74*
O=C(Cc1coc2cc3c(cc12)CCC3)NC1CCCCCCC1 | 12.4* | i
Cn1c(=O)c([N+](=O)[O-])c(-n2ccnc2)c2ccccc21 | -6.05 | -6.05*
CC(Sc1ccc(Cl)cc1)C(=O)Nc1ccc2c(c1)OCO2 (centres undefined) | 0.31 | i
CC(=O)Nc1ccc(N/C=C/C(=O)C(C)(C)C)cc1 | . | i
CC1CC(C)(C)N(C(=O)CN2C(=O)CCC2=O)c2ccccc21 (centres undefined) | . | i
CC(C)N(C(=O)COc1ccc(Br)cc1Cl)C(C)C | -5.68 | -5.68*
S=C(NCc1ccccc1)NCc1cccc(Cl)c1 | . | i
COc1ccc(/C=C/C(=O)O)cc1COc1cccc(C)c1 | 0.61 | i
CSCc1cc(N(C)c2ccccc2)nc(-c2ccccc2)n1 | . | i
CCn1cc(C(=O)Nc2ncccc2O)c(=O)c2cc(F)c(N3CCN(C(=O)c4ccco4)CC3)cc21 | . | i
SMILES | KCNQ2 enhance | KCNQ2 inh
Cc1sc2nc(SCc3nc(-c4ccccc4)no3)n(-c3ccccc3)c(=O)c2c1C | -9.03 | -9.03*
CC1CCN(S(=O)(=O)N2CCC(C(=O)NCc3ccc4c(c3)OCO4)CC2)CC1 | 0.08 | i
CCc1ccc(CNC(=O)C2Cc3cc(S(=O)(=O)N4CCCC4)ccc3N2C(C)=O)cc1 (centres undefined) | . | i
CCOc1cc(CNc2ccc(O)cc2)cc(Br)c1OCc1ccccc1F | . | i
O=C1CCC/C(=N/Nc2ccc(Cl)cc2)C1 | . | i
Cc1ccccc1-n1c(SCC(=O)O)nc2sc3c(c2c1=O)CCCC3 | . | i
O=S1(=O)C=C(Oc2ccc3ccccc3c2)c2ccccc21 | -6.11 | -6.11*
O=C(CNS(=O)(=O)c1ccc(Br)s1)NCc1ccc(F)cc1 | -5.88 | -5.88*
O=C1C[C@@H](c2ccccc2)Oc2cc(O)cc(O)c21 | 0.64 | i
COc1cccc(N2C(=NC(=O)CCc3ccccc3)SC3CS(=O)(=O)CC32)c1 (centres undefined) | . | i
CCOC(=O)NN=C1CN(S(=O)(=O)c2ccc(C)cc2)C1 | . | i
COCC(C)NCc1cccc2ccccc12 (centres undefined) | 2.46 | i
CCOC(=O)C1=C(C)Nc2nc3ccccc3n2C1c1ccc(O)cc1 (centres undefined) | 1 | i
Cc1onc(-c2ccccc2)c1C(=O)Nc1ccc(Br)cc1Cl | . | i
Cc1cc(/C=N/n2cnnc2)c(C)n1-c1ccc(OCc2ccc(F)cc2)cc1 | -6.18 | -6.18*
O=S(=O)(c1ccc(Cl)s1)N1CCN(CCc2ccccc2)CC1 | 0.56 | i
CC1CCCN(C(=O)c2ccc(-c3ccccc3Cl)o2)C1 (centres undefined) | -7.4 | -7.4*
CCOc1ccc(NC(=O)C(CC)n2nc(C)c3c(C)n(-c4ccccc4)nc3c2=O)cc1 (centres undefined) | 0.41 | i
CCC(=O)N(CCC1(c2ccccc2OC)CCOC(C(C)C)C1)Cc1ccco1 (centres undefined) | -5.83 | -5.83*
COc1ccc(/C=C(/NC(=O)c2ccccc2)C(=O)NCc2ccco2)cc1 | 1.73 | i
CCOc1ccc(N(CC(=O)N2CCCCCC2)S(=O)(=O)c2ccc(F)cc2)cc1 | . | i
Cc1cc(C)c(S(=O)(=O)NCc2ccc3c(c2)OCO3)cc1C | . | i
COc1ccccc1NC(=O)OC(C)c1ccc(Cl)cc1 (centres undefined) | -5.77 | -5.77*
CC(Sc1nc2sc3c(c2c(=O)n1-c1ccccc1)CCCC3)C(=O)O (centres undefined) | 1.21 | i
Nc1nc(NCCCN2CCOCC2)nc(Nc2ccccc2F)c1[N+](=O)[O-] | . | i
SMILES | KCNQ2 enhance | KCNQ2 inh
O=C(NCCc1ccccc1)c1ccccc1Cl | . | i
O=C(CSc1nc2ccccc2nc1N1CCCCC1)N1CCN(c2ccccc2)CC1 | -7.69 | -7.69*
CCOc1ccc(/C=C2/SC(=O)NC2=S)cc1 | 25.8* | i
COCCNC(=O)C1CCC(CNS(=O)(=O)c2ccccc2)CC1 (centres undefined) | . | i
Cc1ccc(NC(=O)C2CCCN(S(=O)(=O)c3ccc(-n4cnnn4)cc3)C2)cc1 (centres undefined) | 0.46 | i
N#CCCNc1c(Cl)cc(Cl)cc1C(=O)O | 1.85 | i
O=C(Nc1ccccc1N1CCOCC1)C1(c2ccc(Cl)cc2)CCC1 | -6.49 | -6.49*
CCCCC1(c2ccc(F)cc2)NC(=O)N(CC(=O)N2CCN(C(=O)c3ccco3)CC2)C1=O (centres undefined) | 4.42 | i
CCN(CCNC(=O)C1CCCN(Cc2nc(-c3ccc(OC)cc3)oc2C)C1)c1ccccc1 (centres undefined) | -8.68 | -8.68*
COc1ccc(NC(=O)C2CCC(=O)N2C(=O)OCc2ccccc2)cc1 (centres undefined) | 1.27 | i
CCCOC(=O)CSC1=C(C#N)C(c2ccccc2OCC)C(C#N)C(=O)N1 (centres undefined) | 1.85 | i
O=C(CC1C(=O)N(c2ccccc2)C(=S)N1c1ccccc1)c1ccc(Br)cc1 (centres undefined) | -6.36 | -6.36*
O=C(O)c1nn(CCSc2ccccc2F)c(=O)c2ccccc12 | 0.49 | i
Cc1cccc(N=Cc2cc(Br)cc(Cl)c2O)c1 | 9.35* | i
CCn1cc2nc(SCC(=O)Nc3ccccc3F)n(Cc3ccccc3)c(=O)c2n1 | . | i
Cc1ccccc1-c1cc(C(=O)N2CCCC2)c2ccccc2n1 | 0.36 | i
Cc1cc(=O)n2nc(N3CCC(C(=O)NCC(C)c4ccccc4)CC3)sc2n1 (centres undefined) | 1.89 | i
O=C(Nc1cccc(OCC(=O)N2CCOCC2)c1)c1cccc([N+](=O)[O-])c1 | 1.22 | i
Cc1ccc(C)c(OCc2cc(C(=O)N3CC[C@@H]4CCCC[C@H]4C3)no2)c1 | -6.48 | -6.48*
CC1CCCN(C(=S)NC2CCCC2)C1 (centres undefined) | 0.66 | i
COC(=O)/C(=C\c1ccc2c(c1)c1ccccc1n2C)NC(=O)c1ccccc1 | -7.6 | -7.6*
COc1ccc(CCC(C)NCc2ccc(C(F)(F)F)cc2)cc1 (centres undefined) | 2.19 | i
O=C1/C(=C/c2ccc([N+](=O)[O-])cc2)CCC1C1CCCC1 (centres undefined) | . | i
